Test results from PubChem BioAssay.
Several values for one entry are separate records, joined by “and”; a condition that tells them apart may be missing. Equal values may be shown once. Activity calls are given as the source filed them. Rule as the data show it, unless noted: active = parasite load remaining mostly below about 12% (no sharp cut-off); inactive = mostly above about 10%.

Tests used:
[1] = liver-stage malaria parasite growth inhibition, primary screen, cell-based, HepG2, luciferase luminescence, HepG2 viability (AID 624349);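 also: 100% = mean of DMSO negative control wells on the same plate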; conditions: P. berghei liver stage in HepG2, luciferase luminescence, concentration not given here; parasite load remaining: stronger effect = lower value; viability: measured here: HepG2 viability without parasites
[2] = test system: Hepatitis C virus NS3 helicase; test: HCV NS3 helicase inhibitors, primary screen, biochemical, fluorescence polarization, LOPAC1280 library (AID 687035; in the data active = inhibition above about 37%); conditions: Purified HCV NS3 helicase, Cy5-dT15 ssDNA binding fluorescence polarization; stronger effect = higher value; concentration not given here
[3] = Cy5 fluorescence quenching or enhancement artefacts, artefact control for HCV NS3 helicase inhibitor project, biochemical, LOPAC1280 (AID 687037; call rule not given here); conditions: Cy5-DNA-NS3h complex fluorescence interference counterscreen
[4] = stimulators of nuclear beta-catenin in C2C12, primary screen, imaging, WNT3A-conditioned medium, mouse C2C12, NPC library (AID 1117326; in the data active = nuclear beta-catenin stimulation mostly above about 4.2%, no sharp cut-off; inactive = mostly below about 10%); conditions: stronger effect = higher value
[5] = stimulators of insulin release from INS-1E, primary screen, cell-based, 5 mM glucose, NPC library (AID 1117329;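 active = compound raises insulin release from rat beta cells at 5 mM glucose, no numeric limit stated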); conditions: rat INS-1E insulin secretion, at 10 µM, stronger effect = higher value
[6] = growth inhibition of GSK3B-pretreated HCT116 cells – cell-based, CellTiter-Glo, 0.2 to 20 µM (AID 1117336;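 active = compounds lowering colon cancer cell viability after pretreatment blocking the GSK3B kinase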); conditions: HCT116 viability after GSK3B inhibitor, at 20 µM, stronger effect = higher value
[7] = inhibition of endothelial tube formation, primary screen, imaging, VEGF stimulated, CD31 staining, tube area, NPC library (AID 1117340;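 active = compound that reduces growth-factor-driven endothelial tube area in a mixed cell culture, no cutoff stated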); conditions: VEGF-stimulated ADSC/ECFC co-culture, at 10 µM, stronger effect = higher value
[8] = glucagon-like peptide 1 release enhancers, primary assay, NCI-H716 cell line, NPC library (AID 1117341;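 active = compound raises GLP1 secretion from the human gut endocrine cells, with no numeric limit stated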); conditions: NCI-H716 cells, at 10 µM, stronger effect = higher value
[9] = HCT116 colon cancer cell growth inhibition, primary screen, CellTiter-Glo luminescence, NPC library (AID 1117342;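 active = compounds that lower survival of HCT116 colon cancer cells in the luminescence readout, no numeric limit stated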); conditions: at 20 µM (top of the series)
[10] = CellTiter-Glo luminescent readout of SW480 viability loss, NPC library primary (AID 1117343;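 active = compounds that lower viability of the colon cancer cells in the luminescence readout, with no numeric limit stated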); conditions: CellTiter-Glo luminescence; at 20 µM (top of the series)
[11] = decreased DLD-1 cellular survival, CellTiter-Glo luminescent readout, NPC compound collection, primary HTS (AID 1117346;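 active = compounds that lower survival of DLD-1 colon cancer cells in the luminescence readout, no cutoff given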); conditions: DLD-1 viability, CellTiter-Glo luminescence; at 20 µM (top of the series)
[12] = biological target: 6-phosphogluconate dehydrogenase, decarboxylating (Homo sapiens) (UniProt P52209); test: 6PGD enzyme inhibitors, primary screen, biochemical, human, recombinant enzyme, NADPH absorbance (AID 1159550;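 active = at least 20% inhibition of 6-phosphogluconate dehydrogenase activity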); conditions: recombinant 6PGD, NADPH absorbance 341 nm; at 10 µM; stronger effect = higher value
Chain of 6-phosphogluconate dehydrogenase, decarboxylating (Homo sapiens) (P52209 whole entry, looked up): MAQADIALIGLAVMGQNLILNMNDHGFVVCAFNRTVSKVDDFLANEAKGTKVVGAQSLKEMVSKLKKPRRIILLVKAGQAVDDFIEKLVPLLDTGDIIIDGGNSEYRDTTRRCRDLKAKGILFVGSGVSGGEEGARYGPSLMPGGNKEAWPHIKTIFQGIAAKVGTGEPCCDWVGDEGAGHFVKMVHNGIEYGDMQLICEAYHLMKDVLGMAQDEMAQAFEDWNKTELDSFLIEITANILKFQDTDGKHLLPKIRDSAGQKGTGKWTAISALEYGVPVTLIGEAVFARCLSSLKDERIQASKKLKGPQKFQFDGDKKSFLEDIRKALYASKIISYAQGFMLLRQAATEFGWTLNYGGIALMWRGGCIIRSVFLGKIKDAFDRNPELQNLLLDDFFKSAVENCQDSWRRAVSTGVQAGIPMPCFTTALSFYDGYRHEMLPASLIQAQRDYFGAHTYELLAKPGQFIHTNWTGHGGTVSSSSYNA

| SMILES | parasite load remaining [1] | viability [1] | inhibition [2] | fluorescence ratio (interference) [3] | nuclear beta-catenin stimulation ([4]; at 10 µM) | nuclear beta-catenin stimulation ([4]; stimulation, at 2 µM) | insulin secretion stimulation [5] | viability decrease [6] | tube area decrease [7] | GLP1 secretion stimulation [8] | inhibition of viability [9] | viability decrease (inhibition) [10] | viability decrease (inhibition) [11] | inhibition [12] |
| --- | --- | --- | --- | --- | --- | --- | --- | --- | --- | --- | --- | --- | --- | --- |
| C[C@H]1c2cccc(O)c2C(O)=C2C(=O)[C@]3(O)C(O)=C(C(N)=O)C(=O)[C@@H](N(C)C)[C@@H]3[C@@H](O)[C@@H]21 | 95% (inactive) and 57.5% (inactive) and 31.3% (inactive) | 76.2% and 97.6% and 73.5% | -1% (inactive) | 1 (inactive) | -0.3% (inactive) | 3.8% | -0.5% (inactive) | 92.4% (active) | -4.2% (inactive) | 2.6% (inactive) | 68.1% (active) | 61.1% (active) | 90.9% (active) | 9.31% (inactive) |
| C[N+](C)(C)CCCCCC[N+](C)(C)C | 28% (inactive) and 143% (inactive) and 127% (inactive) | 48% and 87.6% and 90.7% | 0% (inactive) and -2% (inactive) | 1 (inactive) | -0.3% (inactive) | -1.6% | 0.75% (inactive) | 10.7% (inactive) | -10.2% (inactive) | -1.6% (inactive) | 13.3% (inactive) | -4.3% (inactive) | 5.4% (inactive) | 12.6% (inactive) |
| CCCOc1ccccc1-c1nc2n[nH]nc2c(=O)[nH]1 | – | – | -1% (inactive) | 1 (inactive) | -0.2% (inactive) | 0.5% | -0.8% (inactive) | -203% (inactive) | -11.3% (inactive) | 1.4% (inactive) | 17.5% (inactive) | 9.4% (inactive) | 1% (inactive) | -4.08% (inactive) |
| O=C(O)CCCCCCCC(=O)O | 102% (inactive) and 78.4% (inactive) | 69% and 83.5% | 0% (inactive) | 0.9 (inactive) | 0.3% (inactive) | -0.5% | 0.4% (inactive) | -10.2% (inactive) | 2.7% (inactive) | -4.7% (inactive) | -4.13% (inactive) | 15% (inactive) | -3.7% (inactive) | -2.42% (inactive) |
| CSc1ccc2c(c1)C(N1CCN(C)CC1)Cc1ccccc1S2 (stereo not given) | 74.1% (inactive) and 71.4% (inactive) and 63.7% (inactive) | 72.2% and 69.9% and 104% | -5% (inactive) | 0.9 (inactive) | 61.9% (active) | 1.4% | 30.7% (active) | 111% (active) | 61.8% (active) | 19.2% (inactive) | 113% (active) | 132% (active) | 102% (active) | -11.1% (inactive) |
| CCOC(=O)C(C)(C)Oc1ccc(Cl)cc1 | 56.5% (inactive) and 51.6% (inactive) | 100% and 144% | -5% (inactive) | 1 (inactive) | 0% (inactive) | 1.6% | -0.8% (inactive) | -28.2% (inactive) | -5.8% (inactive) | -1.1% (inactive) | -9.77% (inactive) | 7.5% (inactive) | -40.7% (inactive) | -1.28% (inactive) |
| Cc1cc(N)c2ccccc2[n+]1CCCCCCCCCC[n+]1c(C)cc(N)c2ccccc21 | 4.91% (inactive) and -3.56% (inactive) and 27.5% (inactive) | 97.2% and 73.1% and 69.2% | 2% (inactive) | 0.9 (inactive) | 25% (inactive) | -0.1% | -0.4% (inactive) | 85.5% (active) | 106% (active) | -0.6% (inactive) | 74.9% (active) | 83% (active) | 85.1% (active) | 4.29% (inactive) |
| NC(Cc1ccc(Cl)cc1)C(=O)O (stereo not given) | – | – | -3% (inactive) | 1 (inactive) | 1.4% (inactive) | 2.1% | -1.3% (inactive) | -0.7% (inactive) | -8.9% (inactive) | 0.5% (inactive) | -7.8% (inactive) | 13.2% (inactive) | -6.55% (inactive) | 5.29% (inactive) |
| CN1Cc2c(N)cccc2C(c2ccccc2)C1 (stereo not given) | – | – | – | 1 (inactive) | 3.1% (inactive) | 1.5% | 6.6% (inactive) | -9.2% (inactive) | 3.2% (inactive) | 0.3% (inactive) | 10% (inactive) | 25.6% (inactive) | 4.2% (inactive) | 5.71% (inactive) |
| NC(=O)c1ncn([C@@H]2O[C@H](CO)[C@@H](O)[C@H]2O)c1O | – | – | -3% (inactive) | 1 (inactive) | 3% (inactive) | 2.4% | -2.6% (inactive) | -1.75% (inactive) | 3.8% (inactive) | 2.6% (inactive) | -13.1% (inactive) | 2.7% (inactive) | 4.7% (inactive) | 1.32% (inactive) |
| CN1CCN(CC(=O)N2c3ccccc3C(=O)Nc3cccnc32)CC1 | – | – | -1% (inactive) | 1 (inactive) | 1.7% (inactive) | -0.5% | -1.3% (inactive) | -6.7% (inactive) | 7.8% (inactive) | -0.5% (inactive) | -2.2% (inactive) | -14.1% (inactive) | 5.4% (inactive) | 7.85% (inactive) |
| COCCc1ccc(OCC(O)CNC(C)C)cc1 (stereo not given) | – | – | 1% (inactive) | 1 (inactive) | 0.8% (inactive) | 1.6% | 5.6% (inactive) | -27.4% (inactive) | -8.1% (inactive) | -3.5% (inactive) | 12.1% (inactive) | 17.2% (inactive) | -6.3% (inactive) | -13.3% (inactive) |
